From PMC5540273 (PLoS ONE, 2017)

Tests used:
Conditions in all cases: concentration: 1 μM, replicates: in singlicate; n = 1
[1] = tested on: AAK1
[2] = tested on: ABL1-nonphosphorylated
[3] = tested on: ABL1-phosphorylated
[4] = tested on: ABL2
[5] = tested on: ACVR1B
[6] = tested on: ACVR1
[7] = tested on: ACVR2A
[8] = tested on: ACVR2B
[9] = tested on: ACVRL1
[10] = tested on: T1, ADCK3
T1 construct: gene CABC1

[11] = tested on: ADCK4
[12] = tested on: AKT1
[13] = tested on: AKT2
[14] = tested on: AKT3
[15] = tested on: ALK
[16] = tested on: T2, AMPK-alpha1
T2 construct: gene PRKAA1

[17] = tested on: T3, AMPK-alpha2
T3 construct: gene PRKAA2

[18] = tested on: ANKK1
[19] = tested on: T4, ARK5
T4 construct: gene NUAK1

[20] = tested on: T5, ASK1
T5 construct: gene MAP3K5
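Further: KINOMEscan kinase panel screen.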

Row | Compound | %Inh [1] | %Inh [2] | %Inh [3] | %Inh [4] | %Inh [5] | %Inh [6] | %Inh [7] | %Inh [8] | %Inh [9] | %Inh [10] | %Inh [11] | %Inh [12] | %Inh [13] | %Inh [14] | %Inh [15] | %Inh [16] | %Inh [17] | %Inh [18] | %Inh [19] | %Inh [20]
1 | Cc1ccc(NC(=O)c2ccnc(N3CCCCC3)c2)cc1-c1ccc(C(=O)NCC2CC2)cc1 [GW775610] | 0% | 55% | 0% | 54% | 0% | 0% | 0% | 0% | 0% | 0% | 0% | 0% | 0% | 0% | 10% | 19% | 0% | 0% | 2% | 0%
2 | Cc1ccc(NC(=O)c2ccc(Cl)c(Cl)c2)cc1-c1ccc(C(=O)Nc2ccncc2)cc1 [GSK1398460] | 8% | 26% | 4% | 41% | 0% | 6% | 0% | 2% | 0% | 9% | 20% | 0% | 15% | 0% | 41% | 21% | 21% | 18% | 10% | 16%
3 | Nc1ncc(-c2cn[nH]c2)c2scc(-c3ccc4c(c3)CCN4C(=O)Cc3ccccc3)c12 [GSK2593067] | 52% | 99.2% | 81% | 89% | 0% | 0% | 0% | 16% | 0% | 0% | 0% | 0% | 2% | 0% | 0% | 11% | 16% | 1% | 26% | 5%
4 | O=C1NC(=O)C(c2ccccc2Cl)=C1Nc1cccc(Cl)c1 [SB-342409] | 7% | 0% | 9% | 16% | 0% | 12% | 0% | 0% | 70% | 20% | 0% | 0% | 100% | 0% | 41% | 0% | 11% | 0% | 14% | 8%
5 | Cc1cccc(Nc2nc(N[C@H]3CCCC[C@H]3N)ncc2C(N)=O)c1.Cl [GSK986310] | 55% | 0% | 8% | 24% | 0% | 5% | 0% | 11% | 0% | 17% | 29% | 0% | 28% | 0% | 61% | 39% | 29% | 95.7% | 40% | 0%
6 | Cc1ccc(NC(=O)c2cccc(N3CCCCC3)c2)cc1-c1ccc(C(=O)NCC2CC2)cc1 [GSK1917008] | 0% | 0% | 0% | 25% | 0% | 14% | 6% | 10% | 2% | 27% | 1% | 0% | 8% | 2% | 19% | 0% | 28% | 3% | 28% | 12%
7 | N#Cc1cnc2cc(-c3cnc(CNCCN4CCOCC4)s3)ccc2c1Nc1ccc(Oc2ccccc2)cc1 [GW664114] | 31% | 97.4% | 49% | 58% | 0% | 0% | 0% | 0% | 0% | 0% | 36% | 0% | 0% | 0% | 34% | 21% | 30% | 45% | 10% | 5%
8 | Nc1ncnc2scc(-c3ccc(NC(=O)Cc4cc(F)ccc4F)cc3)c12.O=C(O)C(F)(F)F [SB-731254-M] | 10% | 80% | 50% | 9% | 14% | 0% | 24% | 1% | 0% | 16% | 3% | 0% | 0% | 9% | 18% | 18% | 11% | 49% | 2% | 10%
9 | Cn1cc(-c2cnc(N)c3c(-c4ccc5c(c4)CCN5C(=O)Cc4ccccc4)csc23)cn1 [GSK2593074] | 0% | 99.7% | 89% | 81% | 9% | 7% | 0% | 0% | 0% | 7% | 0% | 14% | 0% | 8% | 0% | 17% | 0% | 0% | 3% | 21%
10 | CN(c1ccc(NC(=O)N2CCN(CCCN3CCOCC3)CC2)cc1)c1ccnc(Nc2ccc(CS(C)(=O)=O)cc2)n1.Cl [GW830899] | 55% | 72% | 60% | 8% | 0% | 0% | 23% | 45% | 0% | 3% | 5% | 0% | 0% | 0% | 0% | 0% | 12% | 0% | 0% | 0%
